In article PMC7862700, “An all-to-all approach to the identification of sequence-specific readers for epigenetic DNA modifications on cytosine” one finds binding signal data, which are given here for one sequence.

Common to all, as to assay: DAPPL (digital affinity profiling via proximity ligation, sequencing); 10 mM Tris-HCl pH 7.5, 50 mM NaCl, 1 mM DTT, 4% glycerol, room temperature, 30 min; GST-TFs on glutathione beads, 16-mer random dsDNA library, 0.1% formaldehyde crosslink after washing; high values mean tight binding
Conditions in all cases: protein: recombinant; tags: N-terminal GST; dsDNA, one strand shown

One test deals with T1, ELK1 (Homo sapiens, UniProt P19419 1-428).
T1 sequence: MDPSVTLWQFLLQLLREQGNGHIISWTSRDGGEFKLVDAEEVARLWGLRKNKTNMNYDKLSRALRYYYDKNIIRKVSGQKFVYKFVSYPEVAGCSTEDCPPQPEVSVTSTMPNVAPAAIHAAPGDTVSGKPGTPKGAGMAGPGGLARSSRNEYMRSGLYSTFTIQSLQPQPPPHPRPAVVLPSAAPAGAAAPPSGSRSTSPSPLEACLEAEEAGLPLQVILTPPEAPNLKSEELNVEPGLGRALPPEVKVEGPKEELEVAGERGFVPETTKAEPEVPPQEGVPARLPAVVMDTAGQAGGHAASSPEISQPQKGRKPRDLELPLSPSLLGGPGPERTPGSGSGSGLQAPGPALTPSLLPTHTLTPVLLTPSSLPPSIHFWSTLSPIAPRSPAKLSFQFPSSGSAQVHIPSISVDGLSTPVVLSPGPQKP
A digest of the protocol: (§1)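 Sequencing on an Illumina NextSeq500 followed washing, crosslinking with 0.1% formaldehyde, proximity ligation (BsaI/T4 ligase, 1 h, 37 °C) and PCR amplification of pools that had been incubated for 30 min at room temperature with 200 nmole of a random double-stranded 16-mer DNA library in Tris/NaCl/DTT/glycerol buffer. Each pool held DNA-barcoded human transcription factors, expressed in yeast as GST fusions and captured on glutathione beads, plus a tag-only sample. Binding signal is a hexamer's read frequency for a factor divided by its frequency in the tag-only sample.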

The target of the next test is T2, GABPA (Homo sapiens, UniProt Q06546 1-454).
T2 sequence: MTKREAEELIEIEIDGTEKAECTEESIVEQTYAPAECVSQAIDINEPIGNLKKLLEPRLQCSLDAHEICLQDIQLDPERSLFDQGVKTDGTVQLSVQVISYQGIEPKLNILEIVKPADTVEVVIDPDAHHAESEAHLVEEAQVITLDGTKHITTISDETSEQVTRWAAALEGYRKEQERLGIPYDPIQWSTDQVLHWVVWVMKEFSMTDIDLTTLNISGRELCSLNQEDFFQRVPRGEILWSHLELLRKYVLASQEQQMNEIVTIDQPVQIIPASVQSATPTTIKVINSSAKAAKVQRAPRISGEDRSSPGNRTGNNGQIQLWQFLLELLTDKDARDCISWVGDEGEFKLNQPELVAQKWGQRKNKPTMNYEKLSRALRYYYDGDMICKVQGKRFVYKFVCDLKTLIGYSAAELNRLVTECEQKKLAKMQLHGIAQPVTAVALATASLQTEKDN
Summed up: as §1

The target in a further test is T3, ERG (Homo sapiens, UniProt P11308 1-479).
T3 sequence: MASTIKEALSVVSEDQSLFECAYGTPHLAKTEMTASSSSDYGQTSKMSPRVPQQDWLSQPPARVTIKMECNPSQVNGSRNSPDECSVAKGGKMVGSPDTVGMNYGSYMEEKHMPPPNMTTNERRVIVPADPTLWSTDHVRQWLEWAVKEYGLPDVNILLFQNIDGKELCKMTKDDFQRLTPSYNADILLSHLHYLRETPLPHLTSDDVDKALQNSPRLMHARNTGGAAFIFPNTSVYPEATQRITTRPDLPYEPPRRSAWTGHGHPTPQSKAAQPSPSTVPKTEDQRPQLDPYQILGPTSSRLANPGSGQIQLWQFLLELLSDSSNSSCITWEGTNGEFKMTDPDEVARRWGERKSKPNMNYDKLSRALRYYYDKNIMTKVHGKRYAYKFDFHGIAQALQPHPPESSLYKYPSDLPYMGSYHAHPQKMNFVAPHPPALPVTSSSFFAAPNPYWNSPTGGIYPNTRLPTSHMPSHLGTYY
Summed up:
as §1

The target in a further test is ELF1 (Homo sapiens, UniProt P32519 1-619). A digest of the protocol: as §1
Sequence of ELF1 (P32519 whole entry): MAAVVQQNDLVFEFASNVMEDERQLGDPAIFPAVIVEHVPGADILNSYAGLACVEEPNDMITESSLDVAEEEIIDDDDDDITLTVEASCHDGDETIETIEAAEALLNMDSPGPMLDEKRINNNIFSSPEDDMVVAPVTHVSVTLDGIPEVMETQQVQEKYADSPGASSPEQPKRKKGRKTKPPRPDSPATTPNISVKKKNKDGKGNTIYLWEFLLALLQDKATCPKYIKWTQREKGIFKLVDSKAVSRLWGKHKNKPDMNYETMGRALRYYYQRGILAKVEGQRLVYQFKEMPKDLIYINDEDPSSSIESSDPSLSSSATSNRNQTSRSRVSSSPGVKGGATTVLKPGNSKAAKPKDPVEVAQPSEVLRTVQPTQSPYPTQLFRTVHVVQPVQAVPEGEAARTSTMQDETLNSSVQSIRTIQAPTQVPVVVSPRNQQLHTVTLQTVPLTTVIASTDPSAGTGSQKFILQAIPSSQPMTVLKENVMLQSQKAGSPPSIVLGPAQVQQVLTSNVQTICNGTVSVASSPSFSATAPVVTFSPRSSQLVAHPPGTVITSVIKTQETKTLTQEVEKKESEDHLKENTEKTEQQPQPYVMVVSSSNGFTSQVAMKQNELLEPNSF
In the next test the target is T4, ELK3 (Homo sapiens, UniProt P41970 1-407).
T4 sequence: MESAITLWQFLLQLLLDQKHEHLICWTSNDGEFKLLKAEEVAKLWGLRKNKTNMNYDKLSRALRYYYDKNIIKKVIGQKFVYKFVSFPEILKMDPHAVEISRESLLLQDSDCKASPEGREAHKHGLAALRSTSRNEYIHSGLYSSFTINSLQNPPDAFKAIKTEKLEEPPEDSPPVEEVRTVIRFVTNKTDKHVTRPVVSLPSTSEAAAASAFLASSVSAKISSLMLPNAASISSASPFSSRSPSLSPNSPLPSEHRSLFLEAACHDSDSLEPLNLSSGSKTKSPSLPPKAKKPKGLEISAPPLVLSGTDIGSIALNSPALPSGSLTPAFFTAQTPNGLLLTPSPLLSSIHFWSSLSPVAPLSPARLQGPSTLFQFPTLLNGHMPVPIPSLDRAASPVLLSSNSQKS
A digest of the protocol: as §1

A further test deals with T5, SPIC (Homo sapiens, UniProt Q8N5J4 1-248).
T5 sequence: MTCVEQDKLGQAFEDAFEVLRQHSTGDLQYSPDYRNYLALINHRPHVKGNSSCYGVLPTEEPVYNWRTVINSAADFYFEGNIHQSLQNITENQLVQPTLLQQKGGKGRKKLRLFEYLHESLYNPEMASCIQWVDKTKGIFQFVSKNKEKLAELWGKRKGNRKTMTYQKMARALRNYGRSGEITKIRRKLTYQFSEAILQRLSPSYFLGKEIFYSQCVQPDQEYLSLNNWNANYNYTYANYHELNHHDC
Summed up:
as §1

The next test concerns the target ELF4 (Homo sapiens, UniProt Q99607 1-663). Summed up: as §1
For a further test, the target named is T6, ELF3 (Homo sapiens, UniProt P78545 1-371).
T6 sequence: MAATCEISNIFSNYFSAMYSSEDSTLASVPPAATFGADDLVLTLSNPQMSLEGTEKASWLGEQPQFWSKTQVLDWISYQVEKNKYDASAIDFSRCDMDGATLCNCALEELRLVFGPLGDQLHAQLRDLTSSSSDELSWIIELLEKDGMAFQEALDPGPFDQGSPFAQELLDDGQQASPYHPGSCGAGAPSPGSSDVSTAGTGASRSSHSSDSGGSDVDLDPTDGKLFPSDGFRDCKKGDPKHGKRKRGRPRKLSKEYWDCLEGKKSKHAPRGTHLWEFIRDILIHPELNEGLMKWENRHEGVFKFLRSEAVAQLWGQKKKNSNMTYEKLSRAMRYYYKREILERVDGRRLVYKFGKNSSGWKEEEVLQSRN
Summed up: as §1

Another test deals with T7, ERF (Homo sapiens, UniProt P50548 1-548).
T7 sequence: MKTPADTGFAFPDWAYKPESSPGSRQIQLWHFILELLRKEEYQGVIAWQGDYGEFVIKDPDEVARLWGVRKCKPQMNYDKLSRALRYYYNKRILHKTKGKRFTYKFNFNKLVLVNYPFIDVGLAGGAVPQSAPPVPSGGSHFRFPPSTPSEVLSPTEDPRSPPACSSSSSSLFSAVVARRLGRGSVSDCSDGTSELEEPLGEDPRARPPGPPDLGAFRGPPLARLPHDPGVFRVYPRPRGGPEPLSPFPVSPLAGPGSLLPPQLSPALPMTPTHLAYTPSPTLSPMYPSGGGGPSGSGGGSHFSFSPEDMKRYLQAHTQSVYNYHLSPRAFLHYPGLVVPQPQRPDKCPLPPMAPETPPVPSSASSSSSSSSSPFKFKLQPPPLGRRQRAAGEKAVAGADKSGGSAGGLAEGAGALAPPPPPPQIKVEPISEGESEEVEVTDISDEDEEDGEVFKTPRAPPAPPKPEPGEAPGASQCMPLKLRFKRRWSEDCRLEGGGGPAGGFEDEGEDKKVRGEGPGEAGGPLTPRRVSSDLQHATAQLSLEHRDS
Summed up: as §1

The next test has as its target T8, ETV3L (Homo sapiens, UniProt Q6ZN32 1-361).
T8 sequence: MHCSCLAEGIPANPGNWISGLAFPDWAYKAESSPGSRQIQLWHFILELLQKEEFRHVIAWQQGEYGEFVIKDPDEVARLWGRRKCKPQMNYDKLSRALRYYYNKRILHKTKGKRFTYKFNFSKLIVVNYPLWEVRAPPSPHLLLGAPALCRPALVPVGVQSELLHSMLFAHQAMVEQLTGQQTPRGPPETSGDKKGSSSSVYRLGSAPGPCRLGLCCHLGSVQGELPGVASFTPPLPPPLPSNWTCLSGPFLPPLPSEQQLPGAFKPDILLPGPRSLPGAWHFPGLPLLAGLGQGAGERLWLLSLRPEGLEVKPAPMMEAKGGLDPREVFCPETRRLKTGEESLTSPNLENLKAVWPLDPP
A digest of the protocol:
as §1

The next test has as its target T9, ETS2 (Homo sapiens, UniProt P15036 1-469).
T9 sequence: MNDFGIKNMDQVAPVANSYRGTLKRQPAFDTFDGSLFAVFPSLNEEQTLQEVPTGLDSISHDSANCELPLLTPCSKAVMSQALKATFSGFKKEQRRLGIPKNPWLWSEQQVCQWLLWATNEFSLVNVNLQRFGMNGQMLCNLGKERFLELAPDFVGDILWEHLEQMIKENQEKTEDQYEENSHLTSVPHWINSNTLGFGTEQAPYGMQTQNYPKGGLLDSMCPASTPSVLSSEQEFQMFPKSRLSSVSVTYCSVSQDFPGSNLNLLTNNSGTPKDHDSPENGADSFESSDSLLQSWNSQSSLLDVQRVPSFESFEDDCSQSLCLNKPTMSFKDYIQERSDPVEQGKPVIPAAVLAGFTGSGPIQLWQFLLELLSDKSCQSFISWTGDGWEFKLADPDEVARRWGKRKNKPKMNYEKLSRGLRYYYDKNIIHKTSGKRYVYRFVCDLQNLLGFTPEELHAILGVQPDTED
Summed up: as §1

For the next test, the target named is T10, SPDEF (Homo sapiens, UniProt O95238 1-335).
T10 sequence: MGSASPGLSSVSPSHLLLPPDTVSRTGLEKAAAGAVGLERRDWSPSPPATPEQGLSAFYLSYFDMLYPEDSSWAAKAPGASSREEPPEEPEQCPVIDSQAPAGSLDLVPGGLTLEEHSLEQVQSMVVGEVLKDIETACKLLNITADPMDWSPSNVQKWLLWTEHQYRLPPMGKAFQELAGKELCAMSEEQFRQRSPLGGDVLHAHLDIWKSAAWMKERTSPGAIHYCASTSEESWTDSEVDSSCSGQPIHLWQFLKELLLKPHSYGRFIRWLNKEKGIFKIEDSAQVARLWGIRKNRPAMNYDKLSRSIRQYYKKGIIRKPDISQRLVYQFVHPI
A digest of the protocol:
as §1

A further test has as its target T11, ETV7 (Homo sapiens, UniProt Q9Y603 1-341).
T11 sequence: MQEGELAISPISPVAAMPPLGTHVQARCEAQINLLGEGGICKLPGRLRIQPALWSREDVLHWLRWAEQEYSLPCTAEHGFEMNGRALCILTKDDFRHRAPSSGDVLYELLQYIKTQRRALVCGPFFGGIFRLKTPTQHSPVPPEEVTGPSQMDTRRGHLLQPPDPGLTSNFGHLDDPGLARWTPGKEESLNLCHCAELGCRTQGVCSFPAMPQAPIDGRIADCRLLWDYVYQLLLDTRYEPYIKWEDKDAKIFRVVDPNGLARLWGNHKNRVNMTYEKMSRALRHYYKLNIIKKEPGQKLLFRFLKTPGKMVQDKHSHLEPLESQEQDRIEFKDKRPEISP
A digest of the protocol: as §1

For the next test, the target named is T12, ETV3 (Homo sapiens, UniProt P41162-2 1-143).
T12 sequence: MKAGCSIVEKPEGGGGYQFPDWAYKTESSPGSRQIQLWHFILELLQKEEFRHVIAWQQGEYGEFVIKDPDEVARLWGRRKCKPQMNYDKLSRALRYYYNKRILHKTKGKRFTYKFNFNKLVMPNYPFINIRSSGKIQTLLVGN
Summed up: as §1

A further test addresses ETV6 (Homo sapiens, UniProt P41212 1-452). Summed up:
as §1

Sequence of ETV6 (P41212 whole entry): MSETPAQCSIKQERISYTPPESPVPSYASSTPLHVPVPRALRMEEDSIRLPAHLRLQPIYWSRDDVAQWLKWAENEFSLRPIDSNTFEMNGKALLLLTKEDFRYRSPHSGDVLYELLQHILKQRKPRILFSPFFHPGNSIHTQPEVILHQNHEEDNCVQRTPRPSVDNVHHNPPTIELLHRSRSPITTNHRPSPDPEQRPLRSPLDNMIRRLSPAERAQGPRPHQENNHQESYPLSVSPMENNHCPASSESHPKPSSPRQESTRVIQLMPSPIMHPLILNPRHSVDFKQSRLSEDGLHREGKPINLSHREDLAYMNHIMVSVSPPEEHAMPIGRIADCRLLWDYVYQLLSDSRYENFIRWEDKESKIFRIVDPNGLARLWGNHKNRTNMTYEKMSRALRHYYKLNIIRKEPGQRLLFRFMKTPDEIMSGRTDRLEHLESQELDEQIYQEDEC
Sequence of ELF4 (Q99607 whole entry): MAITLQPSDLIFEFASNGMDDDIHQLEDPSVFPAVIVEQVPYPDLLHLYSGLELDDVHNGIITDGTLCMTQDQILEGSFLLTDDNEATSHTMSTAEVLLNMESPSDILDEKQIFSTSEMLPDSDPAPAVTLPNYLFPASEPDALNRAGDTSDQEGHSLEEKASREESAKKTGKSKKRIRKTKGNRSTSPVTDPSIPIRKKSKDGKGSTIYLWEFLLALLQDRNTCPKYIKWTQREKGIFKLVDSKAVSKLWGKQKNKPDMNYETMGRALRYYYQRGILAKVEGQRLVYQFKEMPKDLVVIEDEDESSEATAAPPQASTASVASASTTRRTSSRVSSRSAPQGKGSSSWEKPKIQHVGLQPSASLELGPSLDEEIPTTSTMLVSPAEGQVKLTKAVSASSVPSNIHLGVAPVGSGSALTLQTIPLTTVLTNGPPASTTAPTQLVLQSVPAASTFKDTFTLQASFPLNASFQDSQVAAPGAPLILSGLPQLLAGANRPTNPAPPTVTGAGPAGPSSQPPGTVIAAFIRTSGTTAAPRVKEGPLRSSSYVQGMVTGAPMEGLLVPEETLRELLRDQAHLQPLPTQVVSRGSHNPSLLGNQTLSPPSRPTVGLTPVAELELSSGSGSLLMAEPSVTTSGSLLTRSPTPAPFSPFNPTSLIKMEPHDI

As for CTAGAA, the binding signal with ELK1 is 1 fold enrichment (6-mer frequency, TF over GST control); in the test with GABPA it was 1.05 fold enrichment (6-mer frequency, TF over GST control); in the test with ERG, 1.05 fold enrichment (6-mer frequency, TF over GST control); with ELF1, 1.04 fold enrichment (6-mer frequency, TF over GST control); with ELK3, 1.09 fold enrichment (6-mer frequency, TF over GST control); in the test with SPIC it was 1.03 fold enrichment (6-mer frequency, TF over GST control). For the same sequence, the binding signal with ELF4 is 1.05 fold enrichment (6-mer frequency, TF over GST control); in the test with ELF3, 1.03 fold enrichment (6-mer frequency, TF over GST control); in the test with ERF, 1.28 fold enrichment (6-mer frequency, TF over GST control); with ETV3L it was 1.03 fold enrichment (6-mer frequency, TF over GST control); in the test with ETS2, 1.02 fold enrichment (6-mer frequency, TF over GST control); with SPDEF, 1.01 fold enrichment (6-mer frequency, TF over GST control). For the same sequence, the binding signal is 1.02 fold enrichment (6-mer frequency, TF over GST control) with ETV7; 1.01 fold enrichment (6-mer frequency, TF over GST control) in the test with ETV3; 1.04 fold enrichment (6-mer frequency, TF over GST control) with ETV6.
